Compound activity deposited in PubChem BioAssay by National Center for Advancing Translational Sciences (NCATS).
Shown are actives, neighbours in structure and some others; about 10% of the full set was active somewhere.
G9a inh: G9a (human) methyltransferase inhibition; Potency, µM (highest dose often 102 µM), for the others: top-dose activity, negative = inhibition, most hits filed as inhibitors; Q96KQ7; 350,000 tested, 8.8% active; G9a H3K9 monomethylation, AlphaScreen, 2 h; note: % is set by controls: 0 for no effect and ±100 for the full control effect; nearly all actives have a fitted effect of over 75% in size
Target sequence (Q96KQ7 913-1193 limits assumed): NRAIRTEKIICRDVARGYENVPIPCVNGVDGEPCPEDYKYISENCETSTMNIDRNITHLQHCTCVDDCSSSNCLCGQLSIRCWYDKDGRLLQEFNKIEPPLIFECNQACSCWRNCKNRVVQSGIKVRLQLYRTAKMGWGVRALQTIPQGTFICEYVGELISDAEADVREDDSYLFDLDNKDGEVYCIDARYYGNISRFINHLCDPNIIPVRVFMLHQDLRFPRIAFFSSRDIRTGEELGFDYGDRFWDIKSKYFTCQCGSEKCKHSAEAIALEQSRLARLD
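Enzyme 20 nM + cpd, 15 min RT; add b-H3K9 pep 500 nM / SAM 20 uM; 2 h RT; anti-H3K9me1 Ab 0.5 ug/mL + SA donor / anti-rabbit acceptor beads 20 ug/mL each, 10 min; AlphaScreen read.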
BAZ2B block: blocks human BAZ2B; Q9UIF8; AlphaScreen BAZ2B-H3K14Ac peptide displacement; Potency, µM (highest dose often 114 µM), without a hit: at the highest dose activity change, negative = inhibition, most hits filed as inhibitors; 360,000 tested, 4.4% active; AID 504333; note: % is set by controls: 0 for no effect and ±100 for the full control effect; nearly all actives have a fitted effect of over 60% in size
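Compounds, titrated to a top concentration of 110 uM, were incubated 30 min at room temperature with preformed BAZ2B/acetyl-K14 H3 peptide complex (50 nM each). Proximity signal was measured by AlphaScreen after 20 min with beads.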
GLS inhibitor: inhibitors of human glutaminase (GLS); O94925; Potency, µM (highest dose often 45.5 µM), inactives show at the highest dose activity change, negative = inhibition, usual class: inhibitors; GLS enzymatic activity, qHTS titration; 410,000 tested, 0.21% active; note: % is set by controls: 0 for no effect and ±100 for the full control effect
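Compounds were pin-transferred onto hKGA, after which L-glutamine (1 mM solution) and a detection mix of glutamate oxidase, HRP and Amplex Red were added. Initial and 30 min RT fluorescence reads were collected.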
JMJD2A Tudor inh: inhibitors of human JMJD2A Tudor domain | AlphaScreen JMJD2A-Tudor / H3K4me3 peptide binding | AID 504339 | 390,000 tested, 4.4% active | O75164 | Potency, µM (titrated, usually from 114 µM), for inactives: top-dose activity change, negative = inhibition, most hits filed as inhibitors; note: % is set by controls: 0 for no effect and ±100 for the full control effect; nearly all actives have a fitted effect of over 50% in size
HP1b chromo inh: blocks HP1-beta chromodomain binding to methylated histone tails; P83916; AlphaScreen HP1-beta / biotin-H3K9me3 peptide binding; Potency, µM (doses to about 114 µM), inactives show top-dose activity change, negative = inhibition, actives largely listed as inhibitors; 390,000 tested, 0.56% active; AID 540317; note: nearly all actives have a fitted effect of over 70% in size
Target sequence (P83916 whole entry, looked up): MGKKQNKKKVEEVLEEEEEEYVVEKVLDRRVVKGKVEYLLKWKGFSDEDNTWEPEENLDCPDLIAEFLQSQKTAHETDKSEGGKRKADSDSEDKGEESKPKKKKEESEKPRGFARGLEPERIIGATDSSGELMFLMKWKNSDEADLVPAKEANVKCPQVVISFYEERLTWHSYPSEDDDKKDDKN
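Compound inhibition of the preformed complex between 50 nM HP1-beta and 50 nM biotinylated H3K9me3 peptide was read by AlphaScreen. Buffer was PBS pH 7.4 with 0.01% Tween-20. Incubations ran 30 min at room temperature, with 10 ug/mL donor/acceptor beads.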
* hit, by the source's call; ? = inconclusive; · = no result given; ! = a repeat was not active; [ ] = dose if it differs, or a comment. Calls come from the whole dose curve; as a rule, active = well fitted curve in the direction sought with a large enough effect; inconclusive = small, poorly fitted or top-dose-only effect, or another doubt; inactive = no such curve, though single readings can be large; an effect the other way counts as inactive or inconclusive. Potency is the fitted concentration of half-maximal effect.

SMILES	G9a inh	BAZ2B block	GLS inhibitor	JMJD2A Tudor inh	HP1b chromo inh
C[C@H](CO)N1C[C@H](C)[C@@H](CN(C)C(=O)Nc2ccc(C(F)(F)F)cc2)Oc2c(NC(=O)Nc3ccccc3)cccc2C1=O	·	·	-0.2%	-22.9%	13.0%
COc1cc(C2SCCS2)cc(Br)c1Oc1ncccc1[N+](=O)[O-]	10µM*	?	-11.6%	?	?
O=C(NNc1ccc(-c2csnn2)cc1)c1ccccc1C(F)(F)F	28.2µM*	0.0%	11.2µM*	-8.7%	24.8%
COc1ccc(C(=O)C2CCN(C(=S)NCC3CCCO3)CC2)cc1 (stereo not given)	6.9%[59 µM]	-23.8%	-2.1%	-18.6%	23.9%
O=C(/C=C/c1ccccc1)C1=C(O)C(=O)N(CCO)C1c1cccc([N+](=O)[O-])c1 (stereo not given)	?	-24.6%	15.0%	-6.8%	24.1%
C=CC(C)(C)c1[nH]cnc1/C=C1\NC(=O)C(C(C)C)NC1=O (stereo not given)	-132.2%[59 µM]	-37.9%	10.5%	-7.5%	24.5%
N=C(N)SCCc1cnc[nH]1	7.52µM*	-31.8%	4.0%	-20.9%	13.6%
CN1CCN(c2ccc(NC(=O)COc3ccccc3Cl)cc2)CC1	?	-2.9%	26.1%	-30.9%	-19.9%
Clc1ccccc1OCc1nnc2n1CCCCC2	1.1%	-17.2%	-1.6%	-8.8%[11.4 µM]	34.9%
CCOCCCNC(=O)c1cc2c(s1)-c1ccccc1SC2	10µM*	3.3%	-3.3%	-3.3%	15.4%
COc1ccc(C2/C(=C(\O)c3ccc4c(c3)OCCO4)C(=O)C(=O)N2CCCn2ccnc2)cc1 (stereo not given)	?	?	5.6%	-43.4%	-2.5%
Cc1c(C(=O)O)cnc2c([N+](=O)[O-])cnn12	56.2µM*	-26.5%	?	8.91µM*	-0.8%
Nc1ccc(N2CCCC2)c(S(=O)(=O)Nc2cccc(C(F)(F)F)c2)c1	·	·	?	44.7µM*	?
Cc1cccc(C)c1-n1c(C)cc(/C=N\NC(=O)CC(=O)NC2CCCCC2)c1C	-4.0%[59 µM]	50.1µM*	3.1%	?	?
CCCCCCC1CC(CCc2nc(=S)[nH][nH]2)C(=O)O1 (stereo not given)	1.58µM*	0.4%	-13.9%	31.6µM*	-17.1%
O=C(Cn1cc(SCc2cccc(Cl)c2)c2ccccc21)N1CCOCC1	31.6µM*!	-22.1%	0.8%	-11.4%	30.7%
CCOC(=O)N1CCN(CC(=O)Nc2nc3ccccc3s2)CC1	·	-7.5%	-7.9%	?	19.2%
O=C(CSc1ccc([N+](=O)[O-])cc1)Nc1ccccc1N1CCOCC1	·	·	-2.0%	-33.6%	1.0%
COc1ccc(C(c2nnnn2C2CCCCC2)N2CCN(c3ccc(OC)cc3)CC2)cc1 (stereo not given)	?	39.8µM*	-8.8%	?	?
Cc1ccccc1N1CCN(C(=O)C2CCC(=O)N(C3CCCC3)C2)CC1 (stereo not given)	16.9%	-14.2%[57.1 µM]	-0.9%	-14.4%	54.5%
CC(C)COc1ccc(S(=O)(=O)n2cc(F)c(=O)[nH]c2=O)cc1	-10.9%[0.501 µM]	-1.0%	-13.4%	-8.0%	9.8%
COc1ccccc1-n1c(=O)c2c3c(sc2n2c(SC(C)C)nnc12)CCC3	4.3%[12.7 µM]	0.3%	-0.8%	-16.7%	21.1%
Cc1cc2ccccn2c1C(=O)c1ccc([N+](=O)[O-])cc1[N+](=O)[O-]	?	25.1µM*	8.0%	20µM*	39.8µM*
O=C(O)Cn1c(SCc2ccccc2)nc2ccccc21	-36.1%	-5.2%	10.5%	-9.4%	35.8%
COc1cccc(CC(=O)Nc2sc3c(c2C(N)=O)CCCC3)c1	39.8µM*	-13.1%	-10.0%	-2.7%	20.5%
O=C1c2ccccc2C(=O)c2c1ccc(C(=O)N1CCCCC1)c2NCCO	18.3%[59 µM]	-5.4%	-0.3%	-18.5%	-22.9%
Fc1ccc(C(c2ccc(F)cc2)N2CCN(C/C=C/c3ccccc3)CC2)cc1	21.2µM*!	?	-3.0%	?	9.9%
